We go through 20 sequences from the supplement of paper PMC10681739.

Assay [1] addresses T1, ETS1 (UniProt P14921).
T1 sequence: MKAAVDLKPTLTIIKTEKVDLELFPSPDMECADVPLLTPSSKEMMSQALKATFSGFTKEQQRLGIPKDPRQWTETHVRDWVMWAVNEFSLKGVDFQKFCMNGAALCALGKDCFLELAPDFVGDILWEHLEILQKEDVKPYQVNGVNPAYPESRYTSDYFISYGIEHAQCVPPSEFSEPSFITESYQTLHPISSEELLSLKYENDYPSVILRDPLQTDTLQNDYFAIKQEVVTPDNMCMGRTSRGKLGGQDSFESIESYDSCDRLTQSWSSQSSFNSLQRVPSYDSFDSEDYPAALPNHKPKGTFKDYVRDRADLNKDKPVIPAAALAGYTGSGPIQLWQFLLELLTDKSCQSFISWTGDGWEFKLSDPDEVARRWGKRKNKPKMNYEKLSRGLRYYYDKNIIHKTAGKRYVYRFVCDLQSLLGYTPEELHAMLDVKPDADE
The experiment in a line: ETS1 binding intensity (PBM fluorescence), ETS1 alone (arbitrary fluorescence units); higher = stronger binding. The note with it: ETS1 concentration 1 nM; RUNX1 concentration 0 nM.

For assay [2], the target named is RUNX1 (UniProt Q01196). Put plainly: RUNX1 binding intensity (PBM fluorescence), RUNX1 alone (arbitrary fluorescence units); higher = stronger binding. The following applies: RUNX1 concentration 2 nM; ETS1 concentration 0 nM. The method, then:
(§1)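 Cooperative gcPBM on 36-bp genomic probes with neighbouring ETS1 and RUNX1 sites. Recombinant human RUNX1 (2 nM) was incubated alone or with ETS1 (25 nM) and detected with anti-RUNX1 antibody plus Alexa488 secondary. Values are medians over 4 replicate spots; the RUNX1+ETS1 data were normalised to the RUNX1-only data. The probes sit in constant array flanks that are not printed.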

Assay [3] addresses T1, ETS1. The experiment in a line: ETS1 binding intensity (PBM fluorescence) in presence of RUNX1, normalised to ETS1-only experiment (arbitrary fluorescence units); higher = stronger binding. The note with it: ETS1 concentration 1 nM; RUNX1 concentration 25 nM.
The target in assay [4] is RUNX1 (UniProt Q01196). The experiment in a line: RUNX1 binding intensity (PBM fluorescence) in presence of ETS1, normalised to RUNX1-only experiment (arbitrary fluorescence units); higher = stronger binding. The following applies: RUNX1 concentration 2 nM; ETS1 concentration 25 nM. As to the method:
as §1
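Throughout, for RUNX1 binding intensity (PBM fluorescence) in presence of ETS1, normalised to RUNX1-only experiment: Full-length recombinant human ETS1 or RUNX1 bound to double-stranded 36-bp genomic probes on microarrays, detected by protein-specific primary antibody and Alexa488 secondary, spot fluorescence as median of four replicate spots.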
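Throughout, for RUNX1 binding intensity (PBM fluorescence), RUNX1 alone: Full-length recombinant human RUNX1 bound to double-stranded 36-bp genomic probes on a high-density microarray, scored as Alexa488 fluorescence per spot via anti-RUNX1 antibody, median of four replicate spots.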

Sequence of RUNX1 (Q01196 whole entry): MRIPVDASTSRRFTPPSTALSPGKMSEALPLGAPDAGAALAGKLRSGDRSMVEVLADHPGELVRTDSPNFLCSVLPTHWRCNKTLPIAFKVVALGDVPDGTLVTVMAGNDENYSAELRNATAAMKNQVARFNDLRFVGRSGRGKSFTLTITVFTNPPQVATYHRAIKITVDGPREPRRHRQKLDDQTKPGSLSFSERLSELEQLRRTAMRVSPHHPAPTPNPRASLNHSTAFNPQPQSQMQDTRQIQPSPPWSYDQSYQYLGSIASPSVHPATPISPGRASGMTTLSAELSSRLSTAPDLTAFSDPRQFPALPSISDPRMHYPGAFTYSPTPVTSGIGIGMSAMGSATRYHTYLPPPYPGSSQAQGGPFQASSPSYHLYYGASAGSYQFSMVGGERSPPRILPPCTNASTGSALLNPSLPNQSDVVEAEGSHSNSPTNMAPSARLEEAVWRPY

AGTGTCCGCCGCTTCCTGGTTGCGGGTCAGCGCCCA: the ETS1 binding intensity in the assay with ETS1 [1] was 629; with ETS1 [3] it was 704. The values for the RUNX1 binding intensity in the assay with RUNX1 [2] and with RUNX1 [4] were 824 and 2690, respectively.
Taken in the same sequence, the figures for GAGACAGGAAATGTAGACTTGAGTCCTGTGGTAAAC were 1910, 6740, 739 and 1260.
As to CCCGACTTCCGCCGCTGGTGGCCACCCGCAGGTAGT, the ETS1 binding intensity with ETS1 [1] is 732; with ETS1 [3] it was 1050. The RUNX1 binding intensity was found to be 789 with RUNX1 [2] and 2050 in the assay with RUNX1 [4].
Taken in the same sequence, the figures for GGACACAGGCTTCCGCGTTACCGACACCGCGTGGGG were 451, 311, 837 and 934.
Taken in the same sequence, the figures for GAGGAGGAAAGCGGAAGCGCTGCCCGCAGTGGTAGG were 4260, 8570, 651 and 1270.
Taken in the same sequence, the figures for TTTGATTTCCTGTCTCCATGTTGTGGTCAAGATTGC were 1080, 2990, 1370 and 4420.
Regarding CTTCGACCCCGGAAGCGCTAACCACCCCGGGGGCCG, the ETS1 binding intensity in the assay with ETS1 [1] turned out to be 4160; with ETS1 [3], 5880. In addition, the figures for the RUNX1 binding intensity with RUNX1 [2] and with RUNX1 [4] were 797 and 1370, respectively.
Taken in the same sequence, the figures for TCACCTCATCACAGGAAACCGCGAGCACCTCCTCCT were 2180, 5440, 1610 and 1770.
Taken in the same sequence, the figures for GTGCAGGGCCCGGAAGCTCAGTGTGGTTAAAGACAT were 2010, 5260, 805 and 1540.
For the sequence GACTGGACAACTTCCTGGTGGAAAACCGCGACTCTT, the ETS1 binding intensity in the assay with ETS1 [1] came to 637; in the assay with ETS1 [3], 2930. Further, the RUNX1 binding intensity in the assay with RUNX1 [2] came to 1050; with RUNX1 [4] it was 2340.
On to TTGGTTGTTGCCAGAGGATGTGGGTTGGCGGGGGAG, for which the ETS1 binding intensity is 1690 with ETS1 [1] and 4480 with ETS1 [3]. The figures for the RUNX1 binding intensity in the assay with RUNX1 [2] and with RUNX1 [4] were 897 and 933, respectively.
Taken in the same sequence, the figures for GCTGATAAAACAGGATGTGGTAAAGAAGCCGGCCAA were 5160, 18000, 817 and 8590.
Taken in the same sequence, the figures for TCTTGTTTCTTCCGTTACCGGAGCGCGGTCACGTGA were 455, 438, 979 and 1570.
Taken in the same sequence, the figures for ACGCGCTCCCTCACTTCCTGCGGCTTTTGGTCCCTC were 1310, 1500, 1880 and 2800.
AATCCCGGAAACGCGGATTCAGCGGAGCGCGGTGAC: the values for the ETS1 binding intensity in the assay with ETS1 [1] and with ETS1 [3] were 1280 and 1500, respectively. Moreover, the results for the RUNX1 binding intensity with RUNX1 [2] and with RUNX1 [4] were 735 and 1260, respectively.
Regarding TGAGAGTAAAAAGGATGTGGTTTCCTTTCATTTTTT, the ETS1 binding intensity came to 1580 with ETS1 [1] and 6790 in the assay with ETS1 [3]. In addition, the figures for the RUNX1 binding intensity in the assay with RUNX1 [2] and with RUNX1 [4] were 927 and 2430, respectively.
With TGTCTTCAGGAAGTGTAGCAGGTGTTGAGGTCAAGC, the values for the ETS1 binding intensity with ETS1 [1] and in the assay with ETS1 [3] were 900 and 998, respectively. The RUNX1 binding intensity was found to be 703 with RUNX1 [2] and 914 in the assay with RUNX1 [4].
Taken in the same sequence, the figures for CCGGCAGGAAGTTAGCATGGGCGGACCACACGGGGG were 1400, 1530, 1470 and 1590.
For the sequence GCGGGGCGCAGGAAGCGGGGCGAAACCACTGTTGGC, the ETS1 binding intensity in the assay with ETS1 [1] came out at 1040; in the assay with ETS1 [3] it was 1550. In addition, the results for the RUNX1 binding intensity in the assay with RUNX1 [2] and with RUNX1 [4] were 753 and 1010, respectively.
Taken in the same sequence, the figures for CCAGCCGGAAGCCCCGCCCCCTAGAGGCACCGCGGA were 1010, 962, 1000 and 1270.
